Test results: the supplement of paper PMC3342239
Where a name gives a salt, the structure may show the parent alone.

Test system: Saccharomyces cerevisiae
Test: fraction of cells in G1 phase (DNA content, flow cytometry); higher = more cells with unreplicated DNA (G1 delay)
Conditions: temperature: 30 C; YPD; JTY2953 pdr5 snq2 (sensitized); drug added to: cultures diluted from stationary phase; 6-7 h
In short: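 Yeast (S. cerevisiae) in YPD at 30°C was treated with library drugs, and cells were then fixed in ethanol, stained with SYTOX Green and counted by flow cytometry over 10,000 events. Sensitized JTY2953 diluted 1∶200 from an overnight culture got a final 20 µg/ml and was fixed 6–7 h later; other runs dosed dividing JTY2953 (fixed at 6 h) or BY4741 (fixed at 4.33 h). G1 fraction means the Dean-Jett-Fox G1 peak area relative to the G1 and G2/M areas together.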

**Q.** `C=CCc1ccccc1OCC(O)CNC(C)C` (stereo not drawn) [Alprenolol HCl] (80.2066 µM) was tested. Which “fraction of cells in G1 phase” value did it give?
**A.** The value was 0.52.

**Q.** Which “fraction of cells in G1 phase” value does the source give for `Nc1nc2c(ncn2COCCO)c(=O)[nH]1` [Acycloguanosine] (88.8066 µM) here?
**A.** The value was 0.472.

**Q.** Which “fraction of cells in G1 phase” value does the source give for `CC(C)(CO)[C@@H](O)C(=O)NCCC(=O)O` [Pantothenic acid] (91.2244 µM) here?
**A.** The value was 0.484.

**Q.** `CC(C)(O)c1ccccc1CC[C@@H](SCC1(CC(=O)O)CC1)c1cccc(/C=C/c2ccc3ccc(Cl)cc3n2)c1` [Montelukast] (34.1181 µM) was tested. Which “fraction of cells in G1 phase” value did it give?
**A.** The value was 0.532.

**Q.** How did the “fraction of cells in G1 phase” value turn out when `C[C@]12C=CC(=O)C=C1CC[C@@H]1[C@@H]2C(=O)C[C@@]2(C)[C@H]1CC[C@]2(O)C(=O)CO` [Prednisone] (55.7976 µM) was run?
**A.** Its value is 0.496.

**Q.** Which “fraction of cells in G1 phase” value does the source give for `C[C@]12C[C@H](O)[C@H]3[C@@H](CCC4=CC(=O)CC[C@@]43C)[C@@H]1CC[C@@H]2C(=O)CO` [Corticosterone] (57.7249 µM) here?
**A.** Its value is 0.512.

**Q.** `O=c1[nH]c(=O)n([C@H]2C[C@H](O)[C@@H](CO)O2)cc1I` [Idoxuridine] (56.4808 µM) was tested. Which “fraction of cells in G1 phase” value did it give?
**A.** Its value is 0.515.

**Q.** Which “fraction of cells in G1 phase” value does the source give for `Nc1nc(=O)n([C@@H]2CS[C@H](CO)O2)cc1F` [Emtricitabine] (80.8899 µM) here?
**A.** The value was 0.481.

**Q.** How did the “fraction of cells in G1 phase” value turn out when `COCCOC(=O)C1=C(C)NC(C)=C(C(=O)OC/C=C/c2ccccc2)C1c1cccc([N+](=O)[O-])c1` (stereo not drawn) [Cilnidipine] (40.6064 µM) was run?
**A.** The value was 0.494.

**Q.** `COc1cc(NS(=O)(=O)c2ccc(N)cc2)nc(OC)n1` [Sulfadimethoxine] (64.4467 µM) was tested. Which “fraction of cells in G1 phase” value did it give?
**A.** Its value is 0.48.

**Q.** For `Cc1onc(-c2ccccc2)c1C(=O)N[C@@H]1C(=O)N2[C@@H]1SC(C)(C)[C@@H]2C(=O)O` [Oxacillin sodium monohydrate] (49.9455 µM), which “fraction of cells in G1 phase” value is on record?
**A.** The value was 0.486.

**Q.** Which “fraction of cells in G1 phase” value does the source give for `CC[C@@]1(O)C(=O)OCc2c1cc1n(c2=O)Cc2cc3cc(O)ccc3nc2-1` [10-hydroxycamptothecin] (54.8906 µM) here?
**A.** The value was 0.499.

**Q.** Which “fraction of cells in G1 phase” value does the source give for `O=C(O)Cc1sc(-c2ccccc2)nc1-c1ccc(Cl)cc1` [Fentiazac] (60.6414 µM) here?
**A.** Its value is 0.533.

**Q.** `Cc1ncc([N+](=O)[O-])n1CC(C)O` (stereo not drawn) [Secnidazole] (108.001 µM) was tested. Which “fraction of cells in G1 phase” value did it give?
**A.** Its value is 0.48.

**Q.** With `CCOC(=O)[C@H](CCc1ccccc1)N[C@@H](C)C(=O)N1CCC[C@H]1C(=O)O` [Enalapril] (53.127 µM) as the compound, how does the “fraction of cells in G1 phase” value read?
**A.** The value was 0.511.

**Q.** How did the “fraction of cells in G1 phase” value turn out when `CS(=O)(=O)Nc1ccc([N+](=O)[O-])cc1Oc1ccccc1` [Nimesulide] (64.8687 µM) was run?
**A.** The value was 0.58.

**Q.** For `Cc1ccc(/C(=C\CN2CCCC2)c2ccccn2)cc1` [Trans-triprolidine HCl] (71.8389 µM), which “fraction of cells in G1 phase” value is on record?
**A.** Its value is 0.521.

**Q.** Which “fraction of cells in G1 phase” value does the source give for `Cc1ccc(C(=O)c2cc(O)c(O)c([N+](=O)[O-])c2)cc1` [Tolcapone] (73.1937 µM) here?
**A.** Its value is 0.522.

**Q.** How did the “fraction of cells in G1 phase” value turn out when `CNNCc1ccc(C(=O)NC(C)C)cc1` [Procarbazine HCl] (90.3731 µM) was run?
**A.** Its value is 0.49.

**Q.** How did the “fraction of cells in G1 phase” value turn out when `C[C@]12CC[C@@H]3c4ccc(O)cc4CC[C@H]3[C@@H]1C[C@@H](O)[C@@H]2O` [Estriol] (69.3505 µM) was run?
**A.** The value was 0.535.

**Q.** With `O=S(=O)(c1cccc2cnccc12)N1CCCNCC1` (54.8998 µM) as the compound, how does the “fraction of cells in G1 phase” value read?
**A.** Its value is 0.529.

**Q.** Which “fraction of cells in G1 phase” value does the source give for `N=C(N)N1CCc2ccccc2C1` [Debrisoquin sulfate] (114.132 µM) here?
**A.** Its value is 0.513.

**Q.** With `CCN(Cc1ccncc1)C(=O)C(CO)c1ccccc1` (stereo not drawn) [Tropicamide] (70.3331 µM) as the compound, how does the “fraction of cells in G1 phase” value read?
**A.** The value was 0.521.

**Q.** How did the “fraction of cells in G1 phase” value turn out when `O=NN(CCCl)C(=O)NC1CCCCC1` [Lomustine] (85.5799 µM) was run?
**A.** The value was 0.451.

**Q.** `COc1cc2nc(N3CCN(C(=O)C4COc5ccccc5O4)CC3)nc(N)c2cc1OC` (stereo not drawn) [Doxazosin mesylate] (44.2981 µM) was tested. Which “fraction of cells in G1 phase” value did it give?
**A.** The value was 0.442.

**Q.** Which “fraction of cells in G1 phase” value does the source give for `O=C1NC(=O)C(c2ccccc2)(c2ccccc2)N1` [Phenytoin] (79.2785 µM) here?
**A.** The value was 0.535.

**Q.** With `COc1cc2c(cc1OC)-c1c/c(=N\c3c(C)cc(C)cc3C)n(C)c(=O)n1CC2` [Trequinsin HCl] (45.2489 µM) as the compound, how does the “fraction of cells in G1 phase” value read?
**A.** The value was 0.425.

**Q.** How did the “fraction of cells in G1 phase” value turn out when `CC[C@@]1(O)C(=O)OCc2c1cc1n(c2=O)Cc2cc3c(CN(C)C)c(O)ccc3nc2-1` [Topotecan] (47.4544 µM) was run?
**A.** The value was 0.481.

**Q.** `C[C@]12C=CC(=O)C=C1CC[C@@H]1[C@@H]2[C@@H](O)C[C@@]2(C)[C@H]1CC[C@]2(O)C(=O)CO` [Prednisolone] (55.4855 µM) was tested. Which “fraction of cells in G1 phase” value did it give?
**A.** Its value is 0.466.

**Q.** Which “fraction of cells in G1 phase” value does the source give for `COC(=O)C1=C(C)NC(C)=C(C(=O)OCCN2CCN(C(c3ccccc3)c3ccccc3)CC2)C1c1cccc([N+](=O)[O-])c1` (stereo not drawn) [Manidipine] (32.7484 µM) here?
**A.** The value was 0.554.

**Q.** `C#C[C@]1(O)CC[C@H]2[C@@H]3[C@H](C)CC4=C(CCC(=O)C4)[C@H]3CC[C@@]21C` [Tibolone] (64.009 µM) was tested. Which “fraction of cells in G1 phase” value did it give?
**A.** The value was 0.56.

**Q.** With `COc1ccc2[nH]c([S@@+]([O-])Cc3ncc(C)c(OC)c3C)nc2c1` [Esomeprazole potassium] (57.9 µM) as the compound, how does the “fraction of cells in G1 phase” value read?
**A.** The value was 0.522.

**Q.** With `CC(C)NCC(O)c1ccc2ccccc2c1` (stereo not drawn) [Pronethalol HCl] (87.2126 µM) as the compound, how does the “fraction of cells in G1 phase” value read?
**A.** The value was 0.502.

**Q.** With `CCCCCN(CCCCC)C(=O)C(CCC(=O)O)NC(=O)c1ccc(Cl)c(Cl)c1` (stereo not drawn) [Lorglumide] (43.5334 µM) as the compound, how does the “fraction of cells in G1 phase” value read?
**A.** Its value is 0.482.

**Q.** For `CO[C@H]1C[C@H](O[C@H]2[C@H](C)[C@@H](O[C@@H]3O[C@H](C)C[C@H](N(C)C)[C@H]3OC(C)=O)[C@@H](C)C[C@@]3(CO3)C(=O)[C@H](C)[C@@H](OC(C)=O)[C@@H](C)[C@@H](C)OC(=O)[C@@H]2C)O[C@@H](C)[C@@H]1OC(C)=O` [Troleandomycin] (24.5704 µM), which “fraction of cells in G1 phase” value is on record?
**A.** The value was 0.489.

**Q.** For `Cc1c(C)c2c(c(C)c1O)CCC(C)(COc1ccc(CC3SC(=O)NC3=O)cc1)O2` (stereo not drawn) [Troglitazone] (45.2949 µM), which “fraction of cells in G1 phase” value is on record?
**A.** The value was 0.591.

**Q.** With `CNS(=O)(=O)Cc1ccc2[nH]cc(CCN(C)C)c2c1` [Sumatriptan Succinate] (48.368 µM) as the compound, how does the “fraction of cells in G1 phase” value read?
**A.** Its value is 0.457.

**Q.** `C[C@]12C=CC(=O)C=C1CC[C@H]1[C@@H]3C[C@@H](O)[C@](O)(C(=O)CO)[C@@]3(C)C[C@H](O)[C@@]12F` [Triamcinolone] (50.7043 µM) was tested. Which “fraction of cells in G1 phase” value did it give?
**A.** Its value is 0.483.
